We go through 60 compounds from PubChem BioAssay AID2314 (National Center for Advancing Translational Sciences (NCATS), 2010).

SMILES strings stand for the structures. Out of some 300,000 compounds screened, about 37,000 (12%) were called active. Cut-off read from the data, not from the text of the source: active = max response mostly above about 13% (no sharp cut-off); inactive = mostly below about 14%. The list comes from a sample in which actives are over-represented; it also holds similar structures and randomly drawn compounds.

This assay can be described thus: Cycloheximide Counterscreen for Small Molecule Inhibitors of Shiga Toxin. Note: read at 38.3 µM for the half of the compounds with a filed dose; 0% is about no effect. Particulars: cell reporter, cycloheximide protein synthesis inhibition counterscreen; hits give high values. On the technique in general: Counterscreens check selectivity or assay interference.
Consider `CSc1ccc(CNC(=O)c2ccc(NC(=O)C3=CSCCO3)cc2)cc1`, for which the max response was 3.98% (inactive).

On to `Fc1ccc(-c2csc(-c3ccc(C4SCCS4)cc3)n2)cc1F`, for which the max response was 8.6% (inactive).

Take `Cc1csc(NC(=O)NC2(C(F)(F)F)Oc3ccccc3O2)n1`: the max response was 1.16% (inactive).

As for `CC(C)(C)C(=O)OCc1nc(-c2ccc(O)c(O)c2)cs1`, the max response was 5.11% (inactive).

`CC(=O)c1cccc(NC(=O)C2CCN(C(=O)c3ccccc3Cl)CC2)c1`: the max response was -2.1% (inactive).

Regarding `O=C(c1ccc(F)cc1)c1c[nH]c(C(=O)NCc2cccnc2)c1`, the max response is 0.811% (inactive).

On to `Cc1ccccc1N1CCN(S(=O)(=O)c2ccc3ccccc3c2)CC1`, for which the max response was -1.83% (inactive).

`COc1ccc(NC(=O)Nc2cccc3cccnc23)cc1`: the max response was 55.8% (active).

Take `C/C(=N\NC(=O)c1cccnc1)c1ccc(-c2ccccc2)cc1`: the max response was 12.6% (active).

Regarding `O=C(COc1ccc(-c2ccccc2)cc1)NN=C1CCCC1`, the max response is -1.28% (inactive).

For `Cc1cc(C)nc(N2CCC(C(=O)Nc3ccc4c(c3)OCCO4)CC2)n1`, the max response is 11.4% (inactive).

As to `CCN(CC)c1ccc(C(=O)N/N=C(\C)c2cccc(OC)c2)cc1`, the max response is -2.4% (inactive).

As for `O=C(Nc1ccccc1N1CCN(c2ccccc2)CC1)c1cccc(F)c1`, the max response was -4.37% (inactive).

For `O=C(N/N=C/c1coc2ccccc2c1=O)c1cc2ccccc2o1`, the max response was 13.8% (inactive).

Consider `COc1ccc(NC(=O)c2cc(-c3ccc(C)cc3)on2)cc1`, for which the max response is 2.42% (inactive).

Take `O=C(c1cc(S(=O)(=O)N2CCOCC2)ccc1Cl)N1CCOCC1`: the max response was -3.17% (inactive).

Turning to `COc1ccccc1C(=O)N(Cc1ccc(C)o1)C1CCS(=O)(=O)C1` (stereo not given), the max response was 1.49% (inactive).

As to `Fc1cccc(Cl)c1COc1ccc(-c2nnco2)cc1`, the max response is 24.9% (inactive).

In the case of `COc1ccc(S(=O)(=O)N2CCN(C)CC2)c(C)c1`, the max response was -3.62% (inactive).

As to `CN(C)/C=C/C(=O)c1ccccc1F`, the max response was 5.51% (inactive).

As to `O=C(c1cccs1)N(C(=O)c1cccs1)c1ccccn1`, the max response is 21.4% (active).

Turning to `COc1ccc(C(=O)ON=C2c3ccccc3-c3ccccc32)cc1OC`, the max response is -2.66% (inactive).

Consider `O=C(/C=C/c1ccc(N2CCOCC2)cc1)c1ccccc1`, for which the max response is 46.4% (active).

Regarding `O=C(Nc1ccn(Cc2ccccc2)n1)c1n[nH]c([N+](=O)[O-])c1Cl`, the max response was 47.7% (active).

Turning to `CC(=O)N1CCc2c(sc(NC(=O)CCS(=O)(=O)c3ccccc3)c2C#N)C1`, the max response is 6.75% (inactive).

`CCSc1nc2sc3c(c2c(=O)n1-c1ccc(C)cc1)CCN(C)C3`: the max response is -1.97% (inactive).

Consider `O=C1CCCCN1CCCC(=O)N1CCCC(Nc2ccc(F)cc2)C1` (stereo not given), for which the max response is 2.17% (inactive).

For the compound `CCOC(=O)c1ccc(NC(=O)c2nc[nH]c2C(=O)N[C@@H](CCCCNC(=O)OC(C)(C)C)C(=O)OC(C)(C)C)cc1`, the max response is -6.86% (inactive).

Turning to `COC(=O)c1cc(-c2cccs2)nc2ccccc12`, the max response is -2.85% (inactive).

Turning to `O=C(CSc1nnc2c(n1)[nH]c1ccccc12)NC1CCCCC1`, the max response was -2.06% (inactive).

In the case of `C/C(=N\NC(=O)Cc1ccc(F)cc1)c1ccc(F)cc1`, the max response is -1.95% (inactive).

For `COCC(C)NC(=O)c1ccc(-n2nc(C(F)(F)F)cc2-c2cccs2)cc1` (stereo not given), the max response was 1.01% (inactive).

As to `COc1cc(CN(C)Cc2nc3cc(C(F)(F)F)ccc3c(=O)[nH]2)ccc1OC(F)F`, the max response is 1.37% (inactive).

`O=C(NNC(=O)C1C2CCC(C2)C1C(=O)O)c1ccc(Cl)cc1` (stereo not given): the max response is 17.2% (active).

On to `COC(=O)c1ccc(NC(=O)Nc2ccc(C)cc2)cc1`, for which the max response is 25.1% (active).

Turning to `COc1cccc2cc(C(=O)NCc3ccc(C)cc3)c(=N)oc12`, the max response was 3.84% (inactive).

Consider `COc1ccc(NC(=O)CN(C)S(=O)(=O)c2ccccc2)cc1OC`, for which the max response is -1.84% (inactive).

Take `COc1ccc(C2CC(c3ccccc3)=NN2C(=O)COC(=O)COc2ccccc2)cc1` (stereo not given): the max response was 2.88% (inactive).

On to `Cc1cc(-c2n[nH]c(=S)n2/N=C/C(Br)=C/c2ccccc2)n[nH]1`, for which the max response is 95.8% (active).

Take `O=C(NCN1CCN(CCO)CC1)c1cnccn1`: the max response is -4.08% (inactive).

Turning to `CCc1cccc2c(=O)c(C(=O)NCCCOC)c[nH]c12`, the max response was -0.768% (inactive).

Regarding `CCN(CC(=O)NC(=O)NCc1ccccc1)Cc1nc2ccccc2c(=O)[nH]1`, the max response was -2.64% (inactive).

Consider `COc1ccc(OC)c(NC(=O)c2sc3nc(C)cc(C)c3c2N)c1`, for which the max response was 1.77% (inactive).

As for `Clc1ccc(-c2csc(-c3ccncc3)n2)cc1`, the max response is 49.1% (active).

`CCCC(=O)Nc1nnc(-c2ccccc2)o1`: the max response was -3.55% (inactive).

Consider `COc1ccccc1Oc1nc(-c2cccnc2)nc2ccccc12`, for which the max response is 6.84% (inactive).

`COc1ccc(C2CC(c3ccccc3)=NN2C(=O)CSc2nccc(=O)[nH]2)cc1` (stereo not given): the max response is 40% (active).

Take `CC(C)CC(CCc1ccccc1)OS(N)(=O)=O` (stereo not given): the max response was 2.53% (inactive).

On to `Cc1cc(C)nc(SCC(=O)c2ccc(Cl)cc2)n1`, for which the max response was 2.56% (inactive).

As for `COc1ccc(OC)c(-c2csc(-c3cccs3)n2)c1`, the max response was 30.2% (inactive).

Regarding `CC(=O)Oc1ccc(N(C(C)=O)S(=O)(=O)c2ccc3ccccc3c2)cc1Br`, the max response was -1.7% (inactive).

On to `CCc1ccccc1NC(=O)CN(C)S(=O)(=O)c1ccc2c(c1)c(=O)n(C)c(=O)n2C`, for which the max response was -5.59% (inactive).

For `O=C(Nc1cccc([N+](=O)[O-])c1)Nn1cnnc1`, the max response is 3.77% (inactive).

For the compound `C=CCn1c(C23CC4CC(CC(C4)C2)C3)n[nH]c1=S`, the max response was -2.9% (inactive).

On to `CCCc1nnc(SCC(=O)Nc2ccc(C(=O)OCC)cc2)o1`, for which the max response was 3.14% (inactive).

With `COc1cc(C(=S)N2CCOCC2)cc(OC)c1OC(=O)c1ccc([N+](=O)[O-])cc1[N+](=O)[O-]`, the max response is 3.8% (inactive).

Consider `CCOC(=O)C(=Cc1ccccc1OC)C(=O)OCC`, for which the max response is 2.29% (inactive).

In the case of `Cc1c(CN2CCC(CO)(CCOc3ccccc3)CC2)[nH]c2ccc(Cl)cc12`, the max response was -1.37% (inactive).

As to `S=C(Nc1ccc(Cl)cc1Cl)N1CCCC1`, the max response was 60.1% (active).

With `C=C1CCN(C(CC(C)C)C(=O)N2CCOCC2)S(=O)(=O)c2ccccc21` (stereo not given), the max response is 4.95% (inactive).
